The text below walks through data of paper PMC7862700, “An all-to-all approach to the identification of sequence-specific readers for epigenetic DNA modifications on cytosine”.

Common to all, as to test: DAPPL (digital affinity profiling via proximity ligation, sequencing); 10 mM Tris-HCl pH 7.5, 50 mM NaCl, 1 mM DTT, 4% glycerol, room temperature, 30 min; GST-TFs on glutathione beads, 16-mer random dsDNA library, 0.1% formaldehyde crosslink after washing; high values mean tight binding
One assay concerns the target T1, FLI1 (Homo sapiens, UniProt Q01543 1-452).
T1 sequence: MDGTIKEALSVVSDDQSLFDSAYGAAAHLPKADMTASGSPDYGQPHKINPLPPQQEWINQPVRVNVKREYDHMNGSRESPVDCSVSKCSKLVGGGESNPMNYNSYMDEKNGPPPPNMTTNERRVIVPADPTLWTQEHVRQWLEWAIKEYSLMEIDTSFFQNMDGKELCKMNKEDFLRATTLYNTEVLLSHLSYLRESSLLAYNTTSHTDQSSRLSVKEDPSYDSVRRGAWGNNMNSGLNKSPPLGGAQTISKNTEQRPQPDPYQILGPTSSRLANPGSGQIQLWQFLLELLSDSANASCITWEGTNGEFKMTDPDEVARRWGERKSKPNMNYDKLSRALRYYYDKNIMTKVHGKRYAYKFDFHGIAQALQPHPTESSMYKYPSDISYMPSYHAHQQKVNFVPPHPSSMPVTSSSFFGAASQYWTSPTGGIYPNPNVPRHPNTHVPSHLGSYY
The conditions noted are these: protein: recombinant; tags: N-terminal GST; dsDNA, one strand shown. An outline of the steps: (§1)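 Beads coated with glutathione captured GST-fused human transcription factors that had been expressed in yeast, and the factors were then given DNA barcodes and pooled with a tag-only sample. The pools were incubated with 200 nmole of a random double-stranded 16-mer DNA library in Tris/NaCl/DTT/glycerol buffer for 30 min at room temperature, washed, crosslinked with 0.1% formaldehyde and proximity-ligated with BsaI/T4 ligase at 37 °C for 1 h. PCR amplification and Illumina NextSeq500 sequencing came last. Binding signal is each hexamer's read frequency for a factor divided by its frequency for the tag-only sample.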

The next assay deals with T2, ELK1 (Homo sapiens, UniProt P19419 1-428).
T2 sequence: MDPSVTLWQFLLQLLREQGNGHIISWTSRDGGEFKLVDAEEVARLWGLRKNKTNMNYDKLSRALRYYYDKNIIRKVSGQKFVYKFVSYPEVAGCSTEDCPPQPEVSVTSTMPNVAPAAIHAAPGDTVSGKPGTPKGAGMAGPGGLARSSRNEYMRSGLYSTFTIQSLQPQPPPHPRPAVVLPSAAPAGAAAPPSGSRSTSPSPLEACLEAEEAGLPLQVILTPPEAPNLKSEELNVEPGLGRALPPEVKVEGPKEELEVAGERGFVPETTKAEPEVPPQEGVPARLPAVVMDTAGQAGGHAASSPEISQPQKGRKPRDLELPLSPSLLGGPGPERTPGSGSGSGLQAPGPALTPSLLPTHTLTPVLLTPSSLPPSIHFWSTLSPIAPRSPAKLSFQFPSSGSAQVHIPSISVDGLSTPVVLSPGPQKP
The conditions noted are these: protein: recombinant; tags: N-terminal GST; dsDNA, one strand shown. An outline of the steps: as §1

The target in a further assay is T3, GABPA (Homo sapiens, UniProt Q06546 1-454).
T3 sequence: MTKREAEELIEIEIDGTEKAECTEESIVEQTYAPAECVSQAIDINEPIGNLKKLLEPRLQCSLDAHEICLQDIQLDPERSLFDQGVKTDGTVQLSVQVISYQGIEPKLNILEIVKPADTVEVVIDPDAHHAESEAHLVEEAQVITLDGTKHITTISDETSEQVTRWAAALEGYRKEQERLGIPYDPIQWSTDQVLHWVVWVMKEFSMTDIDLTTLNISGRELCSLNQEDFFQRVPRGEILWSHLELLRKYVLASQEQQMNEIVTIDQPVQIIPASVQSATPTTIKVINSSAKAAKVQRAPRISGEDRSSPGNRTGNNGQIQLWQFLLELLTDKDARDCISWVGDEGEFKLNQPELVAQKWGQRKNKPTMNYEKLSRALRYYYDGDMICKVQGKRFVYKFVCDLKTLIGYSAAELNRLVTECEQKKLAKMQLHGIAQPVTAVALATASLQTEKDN
The conditions noted are these: protein: recombinant; tags: N-terminal GST; dsDNA, one strand shown. An outline of the steps: as §1

A further assay concerns the target T4, ERG (Homo sapiens, UniProt P11308 1-479).
T4 sequence: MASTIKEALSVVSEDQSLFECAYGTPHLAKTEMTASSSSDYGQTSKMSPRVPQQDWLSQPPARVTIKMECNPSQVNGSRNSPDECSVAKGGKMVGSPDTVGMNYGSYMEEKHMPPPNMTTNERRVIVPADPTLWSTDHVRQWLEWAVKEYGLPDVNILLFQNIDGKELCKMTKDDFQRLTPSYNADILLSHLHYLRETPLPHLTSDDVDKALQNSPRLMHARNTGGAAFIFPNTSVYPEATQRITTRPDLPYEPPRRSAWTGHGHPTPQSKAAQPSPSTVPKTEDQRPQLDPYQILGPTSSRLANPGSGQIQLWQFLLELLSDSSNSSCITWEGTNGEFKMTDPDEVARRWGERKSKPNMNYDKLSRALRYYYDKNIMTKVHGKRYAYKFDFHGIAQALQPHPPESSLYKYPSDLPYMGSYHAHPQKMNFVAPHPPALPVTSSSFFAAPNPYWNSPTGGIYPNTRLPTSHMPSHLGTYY
The conditions noted are these: protein: recombinant; tags: N-terminal GST; dsDNA, one strand shown. An outline of the steps:
as §1

The next assay deals with ELF1 (Homo sapiens, UniProt P32519 1-619). To be noted: protein: recombinant; tags: N-terminal GST; dsDNA, one strand shown. An outline of the steps:
as §1

The target of a further assay is T5, EHF (Homo sapiens, UniProt Q9NZC4 1-300).
T5 sequence: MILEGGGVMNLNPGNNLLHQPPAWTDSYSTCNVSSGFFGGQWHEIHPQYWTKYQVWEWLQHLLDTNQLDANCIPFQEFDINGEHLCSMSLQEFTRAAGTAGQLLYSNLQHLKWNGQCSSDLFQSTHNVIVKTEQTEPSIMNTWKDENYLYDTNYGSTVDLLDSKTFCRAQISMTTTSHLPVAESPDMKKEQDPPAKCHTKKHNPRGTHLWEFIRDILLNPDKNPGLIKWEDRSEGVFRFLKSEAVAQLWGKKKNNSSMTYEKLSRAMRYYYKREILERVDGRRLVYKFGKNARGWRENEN
The conditions noted are these: protein: recombinant; tags: N-terminal GST; dsDNA, one strand shown. An outline of the steps: as §1

The target of the next assay is SPI1 (Homo sapiens, UniProt P17947 1-270). To be noted: protein: recombinant; tags: N-terminal GST; dsDNA, one strand shown. An outline of the steps:
as §1

The next assay has as its target SPIB (Homo sapiens, UniProt Q01892 1-262). The conditions noted are these: protein: recombinant; tags: N-terminal GST; dsDNA, one strand shown. An outline of the steps:
as §1

The next assay has as its target T6, ELK3 (Homo sapiens, UniProt P41970 1-407).
T6 sequence: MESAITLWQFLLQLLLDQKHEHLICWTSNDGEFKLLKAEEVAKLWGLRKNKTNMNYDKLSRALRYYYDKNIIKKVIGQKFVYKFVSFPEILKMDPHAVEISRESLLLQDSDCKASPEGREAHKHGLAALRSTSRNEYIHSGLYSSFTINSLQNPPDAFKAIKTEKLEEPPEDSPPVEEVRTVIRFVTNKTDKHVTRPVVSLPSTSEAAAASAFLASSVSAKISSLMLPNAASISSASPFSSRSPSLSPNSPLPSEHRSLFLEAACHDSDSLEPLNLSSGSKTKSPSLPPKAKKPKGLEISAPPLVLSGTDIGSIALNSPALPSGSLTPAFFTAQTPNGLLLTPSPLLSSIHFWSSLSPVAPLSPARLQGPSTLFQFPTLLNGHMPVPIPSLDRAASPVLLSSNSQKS
To be noted: protein: recombinant; tags: N-terminal GST; dsDNA, one strand shown. An outline of the steps: as §1

The target in another assay is T7, FEV (Homo sapiens, UniProt Q99581 1-238).
T7 sequence: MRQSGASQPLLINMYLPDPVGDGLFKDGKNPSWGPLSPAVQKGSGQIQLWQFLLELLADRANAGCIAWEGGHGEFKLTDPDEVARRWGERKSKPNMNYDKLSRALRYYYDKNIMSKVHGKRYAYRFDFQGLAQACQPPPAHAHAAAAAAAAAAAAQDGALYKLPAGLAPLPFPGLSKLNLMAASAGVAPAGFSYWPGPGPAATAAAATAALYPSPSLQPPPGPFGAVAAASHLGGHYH
To be noted: protein: recombinant; tags: N-terminal GST; dsDNA, one strand shown. An outline of the steps: as §1

The target of another assay is ETV5 (Homo sapiens, UniProt P41161 1-510). To be noted: protein: recombinant; tags: N-terminal GST; dsDNA, one strand shown. An outline of the steps: as §1
Chain of ETV5 (P41161 whole entry): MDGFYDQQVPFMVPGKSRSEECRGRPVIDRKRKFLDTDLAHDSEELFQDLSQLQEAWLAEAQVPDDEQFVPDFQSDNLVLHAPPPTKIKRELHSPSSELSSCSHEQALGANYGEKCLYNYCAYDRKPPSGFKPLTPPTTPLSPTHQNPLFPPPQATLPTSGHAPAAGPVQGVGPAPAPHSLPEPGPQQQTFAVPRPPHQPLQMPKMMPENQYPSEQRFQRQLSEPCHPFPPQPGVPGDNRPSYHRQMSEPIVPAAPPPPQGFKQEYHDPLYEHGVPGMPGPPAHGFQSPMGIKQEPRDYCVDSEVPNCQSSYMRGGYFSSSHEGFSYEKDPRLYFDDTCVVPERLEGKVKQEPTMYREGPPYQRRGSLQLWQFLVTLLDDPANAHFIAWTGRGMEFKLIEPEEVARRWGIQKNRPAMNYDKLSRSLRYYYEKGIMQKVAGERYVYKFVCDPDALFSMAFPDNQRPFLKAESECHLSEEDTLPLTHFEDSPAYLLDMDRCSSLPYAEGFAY
Another assay concerns the target HSF1 (Homo sapiens, UniProt Q00613 1-529). The conditions noted are these: protein: recombinant; tags: N-terminal GST; chain copies: 3; dsDNA, one strand shown. An outline of the steps: as §1
The next assay has as its target ELF4 (Homo sapiens, UniProt Q99607 1-663). The conditions noted are these: protein: recombinant; tags: N-terminal GST; dsDNA, one strand shown. An outline of the steps:
as §1

For another assay, the target named is T8, ELK4 (Homo sapiens, UniProt P28324-2 1-405).
T8 sequence: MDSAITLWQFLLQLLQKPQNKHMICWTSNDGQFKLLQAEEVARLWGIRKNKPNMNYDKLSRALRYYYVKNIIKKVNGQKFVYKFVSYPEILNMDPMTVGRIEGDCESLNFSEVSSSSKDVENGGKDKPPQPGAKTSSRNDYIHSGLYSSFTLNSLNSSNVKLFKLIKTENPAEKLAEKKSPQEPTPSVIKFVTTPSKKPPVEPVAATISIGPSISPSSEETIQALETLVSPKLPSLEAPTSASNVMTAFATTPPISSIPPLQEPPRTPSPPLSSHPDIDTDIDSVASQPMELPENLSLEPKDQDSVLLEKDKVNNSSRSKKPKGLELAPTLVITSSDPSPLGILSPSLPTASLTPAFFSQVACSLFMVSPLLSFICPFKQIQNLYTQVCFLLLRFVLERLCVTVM
To be noted: protein: recombinant; tags: N-terminal GST; dsDNA, one strand shown. An outline of the steps:
as §1

The target in the next assay is T9, ETV2 (Homo sapiens, UniProt O00321 1-342).
T9 sequence: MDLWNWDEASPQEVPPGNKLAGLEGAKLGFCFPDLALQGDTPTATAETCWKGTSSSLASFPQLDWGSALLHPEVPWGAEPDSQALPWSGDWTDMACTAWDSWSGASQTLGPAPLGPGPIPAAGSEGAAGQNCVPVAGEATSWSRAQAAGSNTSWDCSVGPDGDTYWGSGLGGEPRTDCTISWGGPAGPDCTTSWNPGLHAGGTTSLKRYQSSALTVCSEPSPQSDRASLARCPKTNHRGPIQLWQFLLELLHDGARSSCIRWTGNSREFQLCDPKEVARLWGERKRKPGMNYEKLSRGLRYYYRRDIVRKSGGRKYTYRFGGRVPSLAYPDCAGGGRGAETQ
The conditions noted are these: protein: recombinant; tags: N-terminal GST; dsDNA, one strand shown. An outline of the steps: as §1

The next assay concerns the target T10, ELF3 (Homo sapiens, UniProt P78545 1-371).
T10 sequence: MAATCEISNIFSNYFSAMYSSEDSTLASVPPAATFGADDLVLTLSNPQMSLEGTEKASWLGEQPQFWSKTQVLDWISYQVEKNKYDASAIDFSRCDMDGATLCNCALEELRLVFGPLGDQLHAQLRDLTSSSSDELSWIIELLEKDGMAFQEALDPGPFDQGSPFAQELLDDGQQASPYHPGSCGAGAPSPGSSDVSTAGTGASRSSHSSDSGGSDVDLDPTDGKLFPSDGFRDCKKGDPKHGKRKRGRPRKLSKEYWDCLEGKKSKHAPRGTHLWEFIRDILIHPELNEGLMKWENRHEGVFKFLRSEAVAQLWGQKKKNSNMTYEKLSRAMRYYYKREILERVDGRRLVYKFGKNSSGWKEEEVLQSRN
To be noted: protein: recombinant; tags: N-terminal GST; dsDNA, one strand shown. An outline of the steps: as §1

The target of another assay is CRX (Homo sapiens, UniProt O43186 1-299). To be noted: protein: recombinant; tags: N-terminal GST; dsDNA, one strand shown. An outline of the steps:
as §1

The target in the next assay is ETV1 (Homo sapiens, UniProt P50549 1-477). To be noted: protein: recombinant; tags: N-terminal GST; dsDNA, one strand shown. An outline of the steps: as §1
Chain of ETV1 (P50549 whole entry): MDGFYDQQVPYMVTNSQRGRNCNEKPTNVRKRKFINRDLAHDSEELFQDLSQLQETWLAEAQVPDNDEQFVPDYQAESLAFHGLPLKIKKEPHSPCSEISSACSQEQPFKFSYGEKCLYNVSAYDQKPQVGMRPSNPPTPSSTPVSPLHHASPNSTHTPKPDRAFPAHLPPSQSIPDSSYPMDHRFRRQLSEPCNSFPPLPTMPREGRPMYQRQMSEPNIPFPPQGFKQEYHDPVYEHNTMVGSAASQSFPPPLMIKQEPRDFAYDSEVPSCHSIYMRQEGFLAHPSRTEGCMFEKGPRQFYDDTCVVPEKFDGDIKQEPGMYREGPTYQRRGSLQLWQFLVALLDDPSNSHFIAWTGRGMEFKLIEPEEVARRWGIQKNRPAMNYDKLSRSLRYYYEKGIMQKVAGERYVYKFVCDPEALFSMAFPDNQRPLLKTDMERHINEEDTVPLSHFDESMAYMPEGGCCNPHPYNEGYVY

Chain of ELF1 (P32519 whole entry): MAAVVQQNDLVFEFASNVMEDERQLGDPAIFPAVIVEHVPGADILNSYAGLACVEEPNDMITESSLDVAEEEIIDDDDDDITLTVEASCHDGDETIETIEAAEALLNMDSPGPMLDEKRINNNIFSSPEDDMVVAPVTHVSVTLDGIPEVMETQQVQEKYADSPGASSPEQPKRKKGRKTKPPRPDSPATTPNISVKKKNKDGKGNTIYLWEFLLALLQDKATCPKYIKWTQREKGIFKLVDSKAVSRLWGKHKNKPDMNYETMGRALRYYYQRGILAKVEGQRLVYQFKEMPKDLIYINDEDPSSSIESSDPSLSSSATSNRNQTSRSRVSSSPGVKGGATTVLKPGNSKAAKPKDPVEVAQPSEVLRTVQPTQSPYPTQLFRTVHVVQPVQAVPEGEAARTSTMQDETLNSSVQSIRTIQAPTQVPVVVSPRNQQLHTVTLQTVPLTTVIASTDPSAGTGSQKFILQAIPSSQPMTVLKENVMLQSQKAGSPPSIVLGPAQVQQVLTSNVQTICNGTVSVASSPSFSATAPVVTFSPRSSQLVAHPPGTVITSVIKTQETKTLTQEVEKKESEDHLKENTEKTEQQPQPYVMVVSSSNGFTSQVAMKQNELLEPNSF
Chain of ELF4 (Q99607 whole entry): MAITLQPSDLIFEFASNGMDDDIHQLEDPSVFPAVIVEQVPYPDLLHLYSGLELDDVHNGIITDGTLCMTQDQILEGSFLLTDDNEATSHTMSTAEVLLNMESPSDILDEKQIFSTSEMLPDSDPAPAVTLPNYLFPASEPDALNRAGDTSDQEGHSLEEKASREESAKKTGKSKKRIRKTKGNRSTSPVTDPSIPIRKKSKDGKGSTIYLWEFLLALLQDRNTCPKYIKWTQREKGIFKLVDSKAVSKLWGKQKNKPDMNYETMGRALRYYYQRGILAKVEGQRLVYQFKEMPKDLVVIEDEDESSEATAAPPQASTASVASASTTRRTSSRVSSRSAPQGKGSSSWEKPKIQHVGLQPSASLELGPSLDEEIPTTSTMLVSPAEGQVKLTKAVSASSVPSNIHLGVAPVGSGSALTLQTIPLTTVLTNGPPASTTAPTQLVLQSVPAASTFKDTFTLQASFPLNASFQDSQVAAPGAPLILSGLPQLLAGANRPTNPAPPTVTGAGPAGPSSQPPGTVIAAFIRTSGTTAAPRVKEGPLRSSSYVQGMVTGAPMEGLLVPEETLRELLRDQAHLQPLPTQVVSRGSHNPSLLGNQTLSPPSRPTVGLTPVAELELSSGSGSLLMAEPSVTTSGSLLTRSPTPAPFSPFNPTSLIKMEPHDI
Chain of SPIB (Q01892 whole entry): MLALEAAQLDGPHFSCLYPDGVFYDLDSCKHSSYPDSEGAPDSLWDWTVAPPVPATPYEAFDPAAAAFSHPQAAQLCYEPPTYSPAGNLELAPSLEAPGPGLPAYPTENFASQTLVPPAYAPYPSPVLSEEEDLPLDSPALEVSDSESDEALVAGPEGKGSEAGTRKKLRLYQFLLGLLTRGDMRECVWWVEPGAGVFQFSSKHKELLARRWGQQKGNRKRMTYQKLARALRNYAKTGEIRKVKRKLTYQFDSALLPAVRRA
Chain of HSF1 (Q00613 whole entry): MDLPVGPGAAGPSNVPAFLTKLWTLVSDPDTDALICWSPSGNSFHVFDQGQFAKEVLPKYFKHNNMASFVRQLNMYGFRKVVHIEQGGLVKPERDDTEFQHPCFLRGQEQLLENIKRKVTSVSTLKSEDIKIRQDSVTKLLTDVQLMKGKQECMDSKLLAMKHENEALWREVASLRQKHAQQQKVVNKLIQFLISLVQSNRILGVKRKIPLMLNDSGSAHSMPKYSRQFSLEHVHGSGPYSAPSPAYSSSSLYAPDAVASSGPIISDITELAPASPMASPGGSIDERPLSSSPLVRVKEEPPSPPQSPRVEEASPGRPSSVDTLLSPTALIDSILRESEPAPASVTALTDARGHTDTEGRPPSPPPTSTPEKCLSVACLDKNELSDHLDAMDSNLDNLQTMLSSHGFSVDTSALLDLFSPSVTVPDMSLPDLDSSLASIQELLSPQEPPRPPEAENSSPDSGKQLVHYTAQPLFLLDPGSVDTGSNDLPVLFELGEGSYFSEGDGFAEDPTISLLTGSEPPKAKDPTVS
Chain of CRX (O43186 whole entry): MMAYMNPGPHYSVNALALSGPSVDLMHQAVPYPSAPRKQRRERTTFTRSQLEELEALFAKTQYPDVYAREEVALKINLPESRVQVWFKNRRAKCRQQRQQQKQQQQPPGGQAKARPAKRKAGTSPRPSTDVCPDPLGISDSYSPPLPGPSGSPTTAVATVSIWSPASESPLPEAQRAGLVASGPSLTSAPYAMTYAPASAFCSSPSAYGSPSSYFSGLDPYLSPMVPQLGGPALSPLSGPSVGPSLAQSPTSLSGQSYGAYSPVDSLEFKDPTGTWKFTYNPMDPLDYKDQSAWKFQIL

For the sequence AAGCTC, the binding signal with FLI1 was 1.22 fold enrichment (6-mer frequency, TF over GST control); with ELK1 it was 1.22 fold enrichment (6-mer frequency, TF over GST control); in the assay with GABPA, 1.25 fold enrichment (6-mer frequency, TF over GST control); with ERG, 1.17 fold enrichment (6-mer frequency, TF over GST control); in the assay with ELF1, 1.2 fold enrichment (6-mer frequency, TF over GST control); with EHF it was 1.15 fold enrichment (6-mer frequency, TF over GST control). Besides, the binding signal with SPI1 was 1.12 fold enrichment (6-mer frequency, TF over GST control); with SPIB, 1.11 fold enrichment (6-mer frequency, TF over GST control); with ELK3, 1.09 fold enrichment (6-mer frequency, TF over GST control); with FEV it was 1.14 fold enrichment (6-mer frequency, TF over GST control); in the assay with ETV5 it was 1.16 fold enrichment (6-mer frequency, TF over GST control); with HSF1, 1.42 fold enrichment (6-mer frequency, TF over GST control). Moreover, the binding signal is 1.21 fold enrichment (6-mer frequency, TF over GST control) with ELF4; 1.2 fold enrichment (6-mer frequency, TF over GST control) in the assay with ELK4; 1.15 fold enrichment (6-mer frequency, TF over GST control) with ETV2; 1.2 fold enrichment (6-mer frequency, TF over GST control) with ELF3; 1.68 fold enrichment (6-mer frequency, TF over GST control) in the assay with CRX; 1.22 fold enrichment (6-mer frequency, TF over GST control) with ETV1.
